Data: the supplement of paper PMC10849652
Targets with a hit are over-represented here; the source holds about 7,900 in all. About 0.6% of all pairs of compound and target were hits. A number with no mark means an inactive call.

Assays:
Assay in all cases: log2 fold change, soluble protein after heating vs DMSO (PISA); higher = thermal stabilisation; K562 cells, 10 uM, 30 min; active = over 0.2 and 3.5 SD of the protein, either way, in both replicates (recomputed)
saracatinib = compound: CN1CCN(CCOc2cc(OC3CCOCC3)c3c(Nc4c(Cl)ccc5c4OCO5)ncnc3c2)CC1 [saracatinib]
Outline: (§1)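 Values are thermal stability changes relative to control samples and are taken from duplicates. They are stated as log2 fold changes. Before quantification by TMTpro 16plex LC-MS/MS with equalised channel sums, K562 cells at 2×10^6 cells/mL were treated with 10 μM compound for 30 min, heated in aliquots for 3 min across 48°C-58°C, pooled, extracted in PBS with 0.5% NP-40 at 4°C, and centrifuged at 21,000xg for 90 min to give the soluble supernatant.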

sotrastaurin = compound: CN1CCN(c2nc(C3=C(c4c[nH]c5ccccc45)C(=O)NC3=O)c3ccccc3n2)CC1 [sotrastaurin]
Outline: as §1

alvocidib = compound: CN1CC[C@H](c2c(O)cc(O)c3c(=O)cc(-c4ccccc4Cl)oc23)[C@H](O)C1 [alvocidib]
Outline: as §1

Tubastatin A = compound: CN1CCc2c(c3ccccc3n2Cc2ccc(C(=O)NO)cc2)C1 [Tubastatin A]
Outline: as §1

[1] = compound: CNC(=O)C1=CC=CC=C1NC2=NC(=NC=C2Cl)NC3=C(C=C(C=C3)N4CCOCC4)OC
Outline: as §1

defactinib = compound: CNC(=O)c1ccc(Nc2ncc(C(F)(F)F)c(NCc3nccnc3N(C)S(C)(=O)=O)n2)cc1 [defactinib]
Outline: as §1

rucaparib = compound: CNCc1ccc(-c2[nH]c3cc(F)cc4c3c2CCNC4=O)cc1 [rucaparib]
Outline: as §1

[2] = compound: CNc1nc(-c2ccc3c(N)n[nH]c3c2)cc(N2C[C@@H](C(=O)NC3CCCCC3)CC[C@H]2C)n1
Outline: as §1

encorafenib = compound: COC(=O)N[C@@H](C)CNc1nccc(-c2cn(C(C)C)nc2-c2cc(Cl)cc(NS(C)(=O)=O)c2F)n1 [encorafenib]
Outline: as §1

[3] = compound: COC(=O)[C@H](CCSC)NC(=O)C1=C(C=C(C=C1)NC[C@H](CS)N)C2=CC=CC=C2
Outline: as §1

UniProt P22570, sequence (P22570 whole entry, looked up): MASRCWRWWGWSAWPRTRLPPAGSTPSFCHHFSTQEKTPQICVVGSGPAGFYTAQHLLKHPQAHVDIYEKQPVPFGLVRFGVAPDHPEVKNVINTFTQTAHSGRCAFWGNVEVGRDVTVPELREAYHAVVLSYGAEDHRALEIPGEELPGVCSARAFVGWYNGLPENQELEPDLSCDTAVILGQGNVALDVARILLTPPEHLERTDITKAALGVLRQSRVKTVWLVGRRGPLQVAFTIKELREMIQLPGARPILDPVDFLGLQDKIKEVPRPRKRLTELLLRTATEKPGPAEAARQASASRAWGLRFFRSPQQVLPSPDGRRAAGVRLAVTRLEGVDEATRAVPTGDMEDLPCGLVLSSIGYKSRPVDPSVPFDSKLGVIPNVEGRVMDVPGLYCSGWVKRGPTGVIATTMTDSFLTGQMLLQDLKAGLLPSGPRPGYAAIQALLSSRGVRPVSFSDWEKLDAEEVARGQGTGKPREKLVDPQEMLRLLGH
UniProt O15228, sequence (O15228 whole entry, looked up): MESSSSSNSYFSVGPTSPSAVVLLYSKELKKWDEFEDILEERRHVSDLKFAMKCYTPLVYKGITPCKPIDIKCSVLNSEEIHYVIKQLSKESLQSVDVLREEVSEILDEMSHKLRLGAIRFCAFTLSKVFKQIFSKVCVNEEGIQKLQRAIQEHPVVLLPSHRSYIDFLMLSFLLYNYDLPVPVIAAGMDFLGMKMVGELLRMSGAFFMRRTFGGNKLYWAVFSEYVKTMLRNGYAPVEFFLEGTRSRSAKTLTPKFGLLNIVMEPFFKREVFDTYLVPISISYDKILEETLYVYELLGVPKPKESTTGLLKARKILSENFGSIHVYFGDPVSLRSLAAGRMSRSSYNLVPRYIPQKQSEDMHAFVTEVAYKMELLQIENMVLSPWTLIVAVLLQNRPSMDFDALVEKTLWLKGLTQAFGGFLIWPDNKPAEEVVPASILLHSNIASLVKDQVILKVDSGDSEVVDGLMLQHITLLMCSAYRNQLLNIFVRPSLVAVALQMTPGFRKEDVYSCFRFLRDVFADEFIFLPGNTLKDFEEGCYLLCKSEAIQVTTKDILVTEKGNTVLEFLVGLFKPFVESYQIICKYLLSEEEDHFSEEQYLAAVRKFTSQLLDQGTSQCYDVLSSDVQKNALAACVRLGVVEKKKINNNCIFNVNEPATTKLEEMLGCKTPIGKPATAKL
UniProt P07686, sequence (P07686 whole entry, looked up): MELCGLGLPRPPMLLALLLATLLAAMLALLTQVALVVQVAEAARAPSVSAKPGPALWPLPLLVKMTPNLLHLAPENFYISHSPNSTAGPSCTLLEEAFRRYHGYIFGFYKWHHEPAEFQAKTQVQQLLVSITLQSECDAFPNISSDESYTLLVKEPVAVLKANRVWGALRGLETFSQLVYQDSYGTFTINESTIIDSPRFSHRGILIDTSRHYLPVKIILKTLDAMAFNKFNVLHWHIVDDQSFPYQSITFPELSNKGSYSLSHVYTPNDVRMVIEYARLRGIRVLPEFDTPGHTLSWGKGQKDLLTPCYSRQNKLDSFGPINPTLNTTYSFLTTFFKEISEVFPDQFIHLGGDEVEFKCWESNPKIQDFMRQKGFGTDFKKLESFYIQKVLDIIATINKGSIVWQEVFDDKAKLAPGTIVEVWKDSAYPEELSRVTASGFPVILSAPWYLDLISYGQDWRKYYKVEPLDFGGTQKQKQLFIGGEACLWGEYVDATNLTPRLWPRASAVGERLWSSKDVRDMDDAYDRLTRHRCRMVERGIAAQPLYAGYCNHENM
UniProt Q03013, sequence (Q03013 whole entry, looked up): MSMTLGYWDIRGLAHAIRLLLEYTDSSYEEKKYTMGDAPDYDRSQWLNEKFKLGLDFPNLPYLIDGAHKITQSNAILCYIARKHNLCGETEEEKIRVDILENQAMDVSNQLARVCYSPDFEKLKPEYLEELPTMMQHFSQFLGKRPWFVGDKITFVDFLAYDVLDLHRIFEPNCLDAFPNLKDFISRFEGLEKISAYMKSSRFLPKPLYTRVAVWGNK
UniProt P36969, sequence (P36969 whole entry, looked up): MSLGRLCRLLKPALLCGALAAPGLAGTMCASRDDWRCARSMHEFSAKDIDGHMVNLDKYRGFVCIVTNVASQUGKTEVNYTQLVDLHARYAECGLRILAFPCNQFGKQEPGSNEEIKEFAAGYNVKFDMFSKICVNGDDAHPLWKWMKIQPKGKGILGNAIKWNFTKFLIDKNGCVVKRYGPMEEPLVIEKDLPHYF
UniProt Q9H4G4, sequence (Q9H4G4 whole entry, looked up): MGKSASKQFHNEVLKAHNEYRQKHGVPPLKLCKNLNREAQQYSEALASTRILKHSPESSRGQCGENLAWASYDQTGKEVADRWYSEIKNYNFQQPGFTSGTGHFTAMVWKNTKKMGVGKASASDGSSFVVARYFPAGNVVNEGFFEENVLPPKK
UniProt Q9Y3D6, sequence (Q9Y3D6 whole entry, looked up): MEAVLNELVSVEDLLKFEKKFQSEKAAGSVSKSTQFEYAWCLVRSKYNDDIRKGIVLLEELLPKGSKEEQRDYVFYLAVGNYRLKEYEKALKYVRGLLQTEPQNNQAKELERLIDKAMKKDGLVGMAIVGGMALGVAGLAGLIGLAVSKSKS
UniProt Q9Y692, sequence (Q9Y692 whole entry, looked up): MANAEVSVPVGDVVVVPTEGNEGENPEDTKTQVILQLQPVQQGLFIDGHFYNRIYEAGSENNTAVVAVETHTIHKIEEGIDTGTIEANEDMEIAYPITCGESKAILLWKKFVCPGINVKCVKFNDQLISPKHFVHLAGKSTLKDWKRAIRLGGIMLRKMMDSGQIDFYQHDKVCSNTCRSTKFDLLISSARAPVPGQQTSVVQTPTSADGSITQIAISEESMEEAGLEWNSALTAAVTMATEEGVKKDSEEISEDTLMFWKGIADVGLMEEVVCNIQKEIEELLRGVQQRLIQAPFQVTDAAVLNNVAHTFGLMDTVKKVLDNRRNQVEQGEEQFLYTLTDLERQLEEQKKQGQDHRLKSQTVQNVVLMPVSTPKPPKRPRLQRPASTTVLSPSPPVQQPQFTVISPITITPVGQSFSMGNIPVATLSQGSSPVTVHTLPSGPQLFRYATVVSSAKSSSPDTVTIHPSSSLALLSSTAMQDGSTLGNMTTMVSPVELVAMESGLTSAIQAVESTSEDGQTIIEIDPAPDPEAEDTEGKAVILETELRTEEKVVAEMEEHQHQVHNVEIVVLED
UniProt P14324, sequence (P14324 whole entry, looked up): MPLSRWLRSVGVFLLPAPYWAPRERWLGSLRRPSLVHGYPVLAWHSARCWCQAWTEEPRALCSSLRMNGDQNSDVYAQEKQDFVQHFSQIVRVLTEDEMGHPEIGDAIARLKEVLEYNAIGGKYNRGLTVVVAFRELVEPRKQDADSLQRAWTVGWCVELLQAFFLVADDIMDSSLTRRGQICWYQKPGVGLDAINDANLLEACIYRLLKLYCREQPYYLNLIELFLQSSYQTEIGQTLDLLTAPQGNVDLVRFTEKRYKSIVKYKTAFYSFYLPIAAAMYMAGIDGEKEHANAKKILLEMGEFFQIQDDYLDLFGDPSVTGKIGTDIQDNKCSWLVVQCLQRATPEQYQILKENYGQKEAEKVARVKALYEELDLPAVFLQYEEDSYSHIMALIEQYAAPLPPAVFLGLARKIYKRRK
UniProt Q9UJ14, sequence (Q9UJ14 whole entry, looked up): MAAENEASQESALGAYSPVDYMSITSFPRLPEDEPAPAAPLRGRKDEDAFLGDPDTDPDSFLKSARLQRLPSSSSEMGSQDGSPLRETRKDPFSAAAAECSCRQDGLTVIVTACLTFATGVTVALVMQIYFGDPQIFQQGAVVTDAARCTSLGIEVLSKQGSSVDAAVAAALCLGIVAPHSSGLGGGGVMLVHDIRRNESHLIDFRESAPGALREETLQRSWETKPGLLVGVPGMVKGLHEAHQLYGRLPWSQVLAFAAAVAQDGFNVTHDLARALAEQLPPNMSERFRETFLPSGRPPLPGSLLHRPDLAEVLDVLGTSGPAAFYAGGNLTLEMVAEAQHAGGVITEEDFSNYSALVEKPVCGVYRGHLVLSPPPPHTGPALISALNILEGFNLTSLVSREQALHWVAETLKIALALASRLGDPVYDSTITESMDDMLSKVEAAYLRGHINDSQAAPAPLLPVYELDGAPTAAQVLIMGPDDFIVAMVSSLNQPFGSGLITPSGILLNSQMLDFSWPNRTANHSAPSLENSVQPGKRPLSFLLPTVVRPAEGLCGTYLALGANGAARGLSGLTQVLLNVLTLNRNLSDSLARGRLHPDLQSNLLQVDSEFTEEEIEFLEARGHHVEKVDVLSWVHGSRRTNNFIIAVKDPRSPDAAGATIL
UniProt Q9Y5Q8, sequence (Q9Y5Q8 whole entry, looked up): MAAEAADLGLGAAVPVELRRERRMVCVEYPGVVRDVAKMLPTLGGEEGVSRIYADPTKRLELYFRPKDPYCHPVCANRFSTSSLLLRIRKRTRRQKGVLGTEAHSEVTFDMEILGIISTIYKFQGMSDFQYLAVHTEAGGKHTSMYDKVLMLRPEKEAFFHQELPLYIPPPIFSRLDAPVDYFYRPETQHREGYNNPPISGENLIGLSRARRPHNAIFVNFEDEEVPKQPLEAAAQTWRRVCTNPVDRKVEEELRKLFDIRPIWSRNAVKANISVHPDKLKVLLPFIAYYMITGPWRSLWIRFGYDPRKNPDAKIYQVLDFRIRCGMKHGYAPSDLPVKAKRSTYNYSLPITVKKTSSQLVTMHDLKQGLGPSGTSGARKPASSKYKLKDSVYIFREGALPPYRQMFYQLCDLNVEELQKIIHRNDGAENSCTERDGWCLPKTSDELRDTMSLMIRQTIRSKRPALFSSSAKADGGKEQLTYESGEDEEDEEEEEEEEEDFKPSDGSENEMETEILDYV
UniProt P02008, sequence (P02008 whole entry, looked up): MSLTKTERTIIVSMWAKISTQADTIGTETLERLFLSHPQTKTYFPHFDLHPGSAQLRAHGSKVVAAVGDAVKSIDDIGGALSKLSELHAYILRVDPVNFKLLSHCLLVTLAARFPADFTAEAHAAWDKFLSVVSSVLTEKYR
UniProt P05114, sequence (P05114 whole entry, looked up): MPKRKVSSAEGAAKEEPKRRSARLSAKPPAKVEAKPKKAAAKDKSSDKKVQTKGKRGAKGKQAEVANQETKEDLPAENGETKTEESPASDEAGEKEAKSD

Row | Target | log2 fold change (saracatinib) | log2 fold change (sotrastaurin) | log2 fold change (alvocidib) | log2 fold change (Tubastatin A) | log2 fold change [1] | log2 fold change (defactinib) | log2 fold change (rucaparib) | log2 fold change [2] | log2 fold change (encorafenib) | log2 fold change [3]
1 | FKBP3 (UniProt Q00688) | -0.006 | 0 | -0.004 | 0.017 | 0 | -0.024 | -0.052 | 0.01 | 0.012 | 0.033
2 | GMEB1 (UniProt Q9Y692) | -0.055 | -0.06 | -0.123 | -0.022 | 0.028 | -0.06 | -0.047 | -0.051 | 0.043 | -0.003
3 | HEXB (UniProt P07686) | 0 | 0.029 | -0.004 | -0.101 | 0.017 | -0.002 | -0.078 | -0.033 | 0.01 | -0.001
4 | FARS2 (UniProt O95363) | -0.026 | -0.003 | -0.158 | -0.045 | 0.075 | -0.023 | -0.026 | 0.074 | 0.026 | -0.054
5 | GNPAT (UniProt O15228) | 0.01 | 0.077 | -0.073 | -0.047 | 0.045 | -0.035 | -0.06 | -0.041 | 0.001 | -0.027
6 | HTATIP2 isoform 3 (UniProt Q9BUP3) | -0.016 | 0.023 | -0.113 | -0.009 | -0.001 | -0.065 | 0.023 | 0.022 | 0.01 | -0.016
7 | FIS1 (UniProt Q9Y3D6) | 0.333 (active) | 0.016 | -0.11 | -0.021 | -0.012 | -0.063 | 0.004 | 0.182 | -0.049 | -0.022
8 | GGT7 (UniProt Q9UJ14) | 0.066 | 0.051 | -0.049 | 0.053 | -0.042 | -0.027 | -0.038 | -0.091 | 0 | -0.011
9 | IDI1 isoform 2 (UniProt Q13907) | 0.01 | 0.065 | -0.017 | -0.174 | -0.002 | -0.006 | -0.124 | 0.002 | -0.001 | 0.044
10 | GHDC (UniProt Q8N2G8) | 0.003 | 0.085 | -0.029 | -0.032 | 0.014 | -0.033 | 0.006 | -0.007 | 0.001 | 0.02
11 | GSTM4 (UniProt Q03013) | -0.106 | -0.066 | -0.065 | -0.044 | 0.003 | -0.086 | -0.385 (active) | 0.06 | -0.238 | 0.093
12 | GOLGB1 isoform 2 (UniProt Q14789) | -0.056 | -0.121 | 0.124 | 0.029 | 0.048 | 0 | 0.02 | -0.001 | -0.04 | 0.003
13 | HRAS (UniProt P01112) | 0.002 | 0.091 | -0.075 | 0.014 | -0.015 | -0.012 | 0.072 | 0.077 | -0.042 | 0.062
14 | GLA (UniProt P06280) | 0.056 | -0.027 | -0.008 | -0.027 | -0.02 | 0.008 | 0.04 | -0.043 | -0.022 | 0.059
15 | HEATR5B (UniProt Q9P2D3) | 0.043 | 0.008 | -0.023 | 0.016 | 0.022 | -0.099 | 0.028 | 0.015 | 0.041 | -0.006
16 | ICAM1 (UniProt P05362) | 0.035 | 0.07 | -0.004 | -0.03 | -0.073 | -0.026 | 0.049 | 0.099 | -0.004 | 0.043
17 | GTF3C5 isoform 3 (UniProt Q9Y5Q8) | 0.024 | -0.148 | 0.036 | 0.068 | -0.02 | -0.069 | -0.173 | 0.056 | 0.085 | -0.021
18 | GPX4 (UniProt P36969) | 0.043 | 0.004 | -0.035 | -0.371 (active) | -0.02 | -0.009 | 0.002 | -0.037 | -0.009 | -0.013
19 | IFT74 (UniProt Q96LB3) | -0.079 | -0.001 | 0.048 | 0.259 | -0.223 | 0.028 | 0.06 | 0.003 | -0.055 | 0.075
20 | FDXR isoform 7 (UniProt P22570) | -0.027 | 0.116 | -0.058 | -0.01 | -0.012 | -0.115 | -0.035 | 0.034 | -0.034 | -0.023
21 | GLIPR2 (UniProt Q9H4G4) | 0.002 | -0.027 | 0.054 | -0.002 | 0.036 | 0.047 | 0.015 | 0.035 | -0.062 | -0.013
22 | GALNT2 (UniProt Q10471) | -0.025 | 0.005 | -0.012 | 0.013 | 0.004 | 0.023 | -0.046 | -0.015 | 0.036 | -0.017
23 | HBZ (UniProt P02008) | 0.022 | 0.03 | 0.036 | 0 | -0.041 | 0.011 | -0.026 | -0.006 | -0.004 | -0.025
24 | GAB2 (UniProt Q9UQC2) | -0.164 | 0.029 | -0.053 | -0.024 | -0.575 | -0.194 | 0.162 | -0.137 | -0.023 | 0.116
25 | GLUL (UniProt P15104) | 0.012 | -0.058 | 0.026 | 0.048 | 0.142 | 0.036 | -0.039 | -0.153 | -0.02 | 0.038
26 | HBQ1 (UniProt P09105) | -0.029 | 0.007 | -0.034 | -0.011 | -0.013 | -0.009 | -0.027 | 0.008 | -0.007 | 0.028
27 | IFNGR1 (UniProt P15260) | 0.05 | -0.038 | 0.253 | 0.11 | -0.215 | 0.051 | 0.056 | -0.009 | -0.026 | 0.088
28 | HMGN1 (UniProt P05114) | 0.024 | 0.068 | 0.149 | -0.087 | 0.03 | 0.09 | 0.043 | -0.064 | -0.01 | 0.011
29 | FDPS (UniProt P14324) | -0.151 | -0.041 | -0.057 | 0.062 | -0.097 | -0.032 | -0.112 | 0.237 | 0.137 | -0.118
30 | HEATR3 (UniProt Q7Z4Q2) | -0.045 | -0.167 | -0.128 | 0.109 | -0.054 | -0.048 | 0.081 | -0.006 | -0.028 | -0.006
